Screening results (PubChem)
TSG101-PTAP inh: blocks PTAP/TSG101 interaction to inhibit HIV-1 budding | Fluorescence polarization, FITC-PTAP peptide / Tsg101 binding | Q99816 | 340,000 tested, under 10 active | Potency, µM (titrated, usually from 115 µM), for the others: at the top dose activity change, negative = inhibition, most hits filed as inhibitors; active = well fitted inhibition curve with a large enough effect in the main read-out, with a control signal flat, not every such curve was filed as active; inconclusive = small, poorly fitted or top-dose-only effect, or effect the other way, or a change in a side signal; inactive = no such curve, though single readings can be large or run the other way; note: % of control where 0% means no effect
Target sequence (Q99816 whole entry, looked up): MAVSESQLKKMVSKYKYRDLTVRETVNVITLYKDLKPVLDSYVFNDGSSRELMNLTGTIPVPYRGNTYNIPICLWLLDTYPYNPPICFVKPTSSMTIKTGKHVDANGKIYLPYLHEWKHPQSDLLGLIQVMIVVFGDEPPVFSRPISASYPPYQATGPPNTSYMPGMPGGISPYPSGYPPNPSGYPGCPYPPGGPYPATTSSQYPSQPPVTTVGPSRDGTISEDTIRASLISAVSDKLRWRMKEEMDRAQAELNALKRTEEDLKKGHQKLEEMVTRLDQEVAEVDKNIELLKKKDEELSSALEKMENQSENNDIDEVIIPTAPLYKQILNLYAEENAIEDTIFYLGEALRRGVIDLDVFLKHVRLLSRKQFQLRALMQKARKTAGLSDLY
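Compounds were pin-transferred onto Tsg101 binding domain (10 uM final) in HEPES pH 7.5 buffer, then FITC-PTAP peptide was added at 50 nM final. After 20 min at RT, polarization reported peptide displacement across a qHTS concentration series.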
KB-3-1 tox: kills parental KB-3-1 adenocarcinoma cells | KB-3-1 viability, CellTiter-Glo ATP luminescence, 72 h | Potency, µM (series often up to 46.1 µM), usual class: cytotoxic | actives 1.4% (n = 400,000) | AID 1347075; note: % is set by controls: 0 for no effect and ±100 for the full control effect; nearly all actives have a fitted effect of over 60% in size
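KB-3-1 parental drug-naive adenocarcinoma cells in DMEM/10% FBS, incubated 72 h at 37 C with pin-transferred compounds across a concentration series. Viability by CellTiter-Glo luminescence; concentration-response curves fitted after normalization.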
PINK1 modulator: modulators of PINK1 expression; PINK1 immunofluorescence, high-content cytometry, 24 h; Potency, µM (titrated, usually from 76.6 µM), without a hit: at the top dose activation (PINK1 increase), actives largely listed as activators; actives 0.2% (n = 410,000); AID 624263; active = well fitted activation curve with a large enough effect; inconclusive = small, poorly fitted or top-dose-only effect; cell line not stated here; note: % of control where 0% means no effect; nearly all actives have a fitted effect of over 65% in size
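Readout is PINK1 immunofluorescence, quantified alongside mitochondrial, cell and nuclear markers by laser-scanning microplate cytometry. Cells from a stable line were exposed to compound titrations (5 concentrations) for 24 hours, with CCCP controls.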
KB-V1 cytotox: KB-V1 MDR subline cytotoxicity; KB-V1 MDR cells viability, CellTiter-Glo, 72 h; Potency, µM (series often up to 46.1 µM), actives largely listed as cytotoxic; actives 3.4% (n = 400,000); AID 1347076; note: % is set by controls: 0 for no effect and ±100 for the full control effect; nearly all actives have a fitted effect of over 60% in size
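KB-V1, DMEM (no phenol red) + 10% FBS; cpd pin-transferred, titration series; 72 h, 37 degrees C; CellTiter-Glo, luminescence. Data normalized, curve-fit.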
SW480 rereplic: induces DNA re-replication in SW480 colon adenocarcinoma cells | SW480 DNA re-replication, Hoechst DNA content imaging, 48 h | Potency, µM (top dose mostly 46.1 µM), for inactives: at the top dose re-replication activation, hits mostly activators | actives 1.8% (n = 340,000); note: % of control where 0% means no effect; nearly all actives have a fitted effect of over 55% in size
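Compounds, transferred as 23 nL by pin tool, were incubated with cells for 48 hr; DNA content per nucleus was then quantified by Hoechst staining and fluorescence plate imaging.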
MCF10A rerep: DNA re-replication induction in MCF 10a cells | MCF 10A DNA re-replication, Hoechst nuclear intensity, 48 h | Potency, µM (highest dose often 46.1 µM), without a hit: at the top dose activity, positive = re-replication, hits mostly activators | actives 2.9% (n = 350,000) | AID 624296; note: % of control where 0% means no effect; nearly all actives have a fitted effect of over 50% in size
* hit, by the source's call; [ ] = dose if it differs, or a comment. Hits are enriched below; roughly 6.8% of the tested compounds scored in any of these assays. Unless noted, calls come from the whole dose curve; as a rule, active = well fitted curve in the direction sought with a large enough effect; inconclusive = small, poorly fitted or top-dose-only effect, or another doubt; inactive = no such curve, though single readings can be large; an effect the other way counts as inactive or inconclusive. Potency is the fitted concentration of half-maximal effect.

Results for CC(C)=NNc1nc2sc3c(c2c(=O)[nH]1)CC(C)(C)OC3 ?
TSG101-PTAP inh: -4%; KB-3-1 tox: inactive; PINK1 modulator: 4%; KB-V1 cytotox: inactive; SW480 rereplic: inconclusive; MCF10A rerep: 12µM*

How did Cc1ccc(C(=O)OC(C(=O)Nc2ccc(Cl)cc2C(F)(F)F)c2ccccc2)cc1 (stereo unspecified) do in these assays?
TSG101-PTAP inh: 1%; KB-3-1 tox: inactive; PINK1 modulator: 7%; KB-V1 cytotox: inactive; SW480 rereplic: -1%; MCF10A rerep: inconclusive

Results for Cc1ccc(N/C(N)=N/c2nc(CSc3nnc(C)s3)cc(=O)[nH]2)c(C)c1 ?
TSG101-PTAP inh: -7%; KB-3-1 tox: 2.3µM*; PINK1 modulator: 5%; KB-V1 cytotox: inconclusive; SW480 rereplic: inconclusive; MCF10A rerep: 5.8µM*

How did CC(C)Cn1c(=O)c2sccc2n2c(CCCC(=O)Nc3ccc(Cl)cc3)nnc12 do in these assays?
PINK1 modulator: 0%

How did Cc1cccc(N=C2NN=C(c3c(C)[nH]c4ccccc34)CS2)c1 do in these assays?
TSG101-PTAP inh: -1%; KB-3-1 tox: inactive; PINK1 modulator: inconclusive; KB-V1 cytotox: inconclusive; SW480 rereplic: inconclusive; MCF10A rerep: 15µM*

How did COc1ccc(NCC(=O)n2c(C)c(C)c3ccccc32)cc1 do in these assays?
TSG101-PTAP inh: 0%; KB-3-1 tox: 12µM*; PINK1 modulator: 0%; KB-V1 cytotox: inconclusive; SW480 rereplic: inconclusive; MCF10A rerep: 18µM*

Results for COc1cc(C2C3=C(COC3=O)Oc3cc4c(cc32)OCO4)cc(OC)c1OC(C)=O (stereo unspecified) ?
TSG101-PTAP inh: 0%; KB-3-1 tox: 0.23µM*; PINK1 modulator: 3%; KB-V1 cytotox: 0.65µM*; SW480 rereplic: 0.13µM*; MCF10A rerep: inconclusive

Results for CC(C)(C)c1ccc(C(=O)CCCSC2=C(C#N)C(c3ccco3)C3=C(CCCC3=O)N2)cc1 (stereo unspecified) ?
TSG101-PTAP inh: -1%; KB-3-1 tox: inconclusive; PINK1 modulator: -26%[38.3 µM]; KB-V1 cytotox: 10µM*; SW480 rereplic: inconclusive; MCF10A rerep: inconclusive

What do the screens show for `CCN(CC)c1ccc(/C=N/Nc2nc3ccccc3[nH]2)c(O)c1`?
TSG101-PTAP inh: 1%; KB-3-1 tox: inconclusive; PINK1 modulator: inconclusive; KB-V1 cytotox: inactive; SW480 rereplic: 2.1µM*; MCF10A rerep: 18µM*

How did COc1ccc(CCNC(=O)CCCCn2c(=O)c3ccccc3n(Cc3ccccc3Cl)c2=O)cc1OC do in these assays?
KB-3-1 tox: inactive; PINK1 modulator: 1%; KB-V1 cytotox: inactive

What do the screens show for `Cc1cc[n+](C)c2ccccc12`?
KB-3-1 tox: inactive; PINK1 modulator: 2%; KB-V1 cytotox: inactive

What do the screens show for `CCOC(=O)C1=C(C)NC(=O)NC1c1cccc(OC)c1OCc1ccccc1Cl` (stereo unspecified)?
TSG101-PTAP inh: 2%; KB-3-1 tox: inactive; PINK1 modulator: 30%[38.3 µM]; KB-V1 cytotox: 13µM*; SW480 rereplic: 12%; MCF10A rerep: inconclusive

Results for CC(C)c1ccc(NC(=O)C2CCN(C(=O)c3ccc(F)cc3)CC2)cc1 ?
KB-3-1 tox: inactive; PINK1 modulator: -1%; KB-V1 cytotox: inconclusive

How did O=C(COc1cccc2ccccc12)N1c2ccccc2CCc2ccccc21 do in these assays?
TSG101-PTAP inh: -5%; KB-3-1 tox: inconclusive; PINK1 modulator: -2%; KB-V1 cytotox: 16µM*; SW480 rereplic: inconclusive; MCF10A rerep: 8%

How did CCOC(=O)N1CCN(c2c(F)cc3[nH]c(=S)[nH]c3c2Br)CC1 do in these assays?
TSG101-PTAP inh: 0%; KB-3-1 tox: inconclusive; PINK1 modulator: 14%[38.3 µM]; KB-V1 cytotox: 8.2µM*; SW480 rereplic: inconclusive; MCF10A rerep: 8.2µM*

What do the screens show for `CCOc1ccc(-n2c(-c3ccccc3)c(C)n3c4c(=O)n(C)c(=O)n(C)c4nc23)cc1`?
KB-3-1 tox: inactive; PINK1 modulator: 0%; KB-V1 cytotox: inactive

How did Cc1ccccc1Cc1c(C)nc2c(C(=O)NCc3ccc4c(c3)OCO4)cnn2c1C do in these assays?
KB-3-1 tox: inactive; PINK1 modulator: 12%[38.3 µM]; KB-V1 cytotox: 18µM*; SW480 rereplic: 12%; MCF10A rerep: -4%

What do the screens show for `O=C(CCn1c(=O)c2cccn2c2cccnc21)N1CCN(c2ccccc2F)CC1`?
PINK1 modulator: 1%

Results for CC(c1ccccc1)N1C(=O)/C(=C/c2ccncc2)SC1=S (stereo unspecified) ?
TSG101-PTAP inh: -5%; KB-3-1 tox: inconclusive; PINK1 modulator: -2%; KB-V1 cytotox: inconclusive; SW480 rereplic: 16µM*; MCF10A rerep: 16µM*

What do the screens show for `Cc1cc(C)c2nc(C(F)(F)F)c(C#N)c(N)c2c1`?
TSG101-PTAP inh: 0%; KB-3-1 tox: inconclusive; PINK1 modulator: -1%; KB-V1 cytotox: inconclusive; SW480 rereplic: -2%; MCF10A rerep: inconclusive

Results for O=C(c1cccnc1)N1CCN(S(=O)(=O)c2ccc3ccccc3c2)CC1 ?
TSG101-PTAP inh: -4%; KB-3-1 tox: 16µM*; PINK1 modulator: -3%; KB-V1 cytotox: 18µM*; SW480 rereplic: -8%; MCF10A rerep: 0%

Results for CN(CC(=O)Nc1cccc(F)c1)C(=O)c1ccc(NC2CC2)c([N+](=O)[O-])c1 ?
TSG101-PTAP inh: 5%; KB-3-1 tox: inactive; PINK1 modulator: 0%; KB-V1 cytotox: inactive; SW480 rereplic: -4%; MCF10A rerep: -4%

What do the screens show for `OC(c1ccccc1)(c1ccccc1)C1CCN(CCCOc2ccc3c(c2)CCCC3)CC1`?
KB-3-1 tox: inconclusive; PINK1 modulator: 0%; KB-V1 cytotox: 21µM*

What do the screens show for `Cc1ccccc1-n1c(SCC(=O)N2CCN(c3ccccc3)CC2)nnc1-c1ccncc1`?
TSG101-PTAP inh: -3%; KB-3-1 tox: inactive; PINK1 modulator: inconclusive; KB-V1 cytotox: 3.7µM*; SW480 rereplic: 0%; MCF10A rerep: 14%

What do the screens show for `OC1(C#Cc2c(-c3ccsc3)oc3ccc(N4CCOCC4)cc23)CCCCC1`?
TSG101-PTAP inh: 0%; KB-3-1 tox: inconclusive; PINK1 modulator: 15%; KB-V1 cytotox: inactive; SW480 rereplic: inconclusive; MCF10A rerep: inconclusive

Results for Cc1cccn2c(=O)c3cc(C(=O)NCCc4ccccc4)c(=N)n(Cc4ccco4)c3nc12 ?
TSG101-PTAP inh: 1%; KB-3-1 tox: inactive; PINK1 modulator: 6%; KB-V1 cytotox: inconclusive; SW480 rereplic: 6.5µM*; MCF10A rerep: 13µM*

What do the screens show for `CC(C)Sc1ncc(Cl)c(C(=O)Nc2ccc(S(=O)(=O)N3CCCCC3C)cc2)n1` (stereo unspecified)?
KB-3-1 tox: inactive; PINK1 modulator: 2%; KB-V1 cytotox: inactive
